Experimental data as given in PubChem BioAssay AID1159580 (chemical genetic matrix, 2015).
The campaign covered roughly 5,500 compounds. About 2,000 (36%) were called active. Roughly 18% stayed inconclusive and do not appear here. No stated cut-off is given here; in the data, active means normalized growth mostly below about 0.91 (no sharp cut-off); inconclusive means no clear call, values can overlap the other calls; inactive means mostly above about 0.92. Some of the results follow.

Assay: chemical genetic growth profiling, strain panel (AID 1159580);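 further: tested at 20 µM; growth read once vehicle control cultures reached saturation at 30 °C; 1 = growth at the plate median or of vehicle wells; lower values mean less growth of the strain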
Conditions: S. cerevisiae deletion strains, growth OD

Measured: normalized growth

C#C[C@]1(O)CCC2C3CCc4cc(OC)ccc4C3CC[C@@]21C (stereo not given in full)
active: locus YBR023C, strain chs3, active compounds read low 0.913 | locus YCL016C, strain dcc1, active compounds read low 0.912 | locus YDR137W, strain rgp1, active compounds read low 0.839 | locus YDR392W, strain spt3, active compounds read low 0.614 | locus YHR142W, strain chs7, active compounds read low 0.866 | locus YLR262C, strain YPT6 (second series), active compounds read low 0.798 | locus YNL071W, strain lat1, active compounds read low 0.89
inactive: locus YAL021C, strain ccr4, active compounds read low 1.02 | locus YAL026C, strain drs2, active compounds read low 0.956 | locus YAL030W, strain snc1, active compounds read low 0.987 | locus YBL061C, strain skt5, active compounds read low 0.968 | locus YBR009C, strain hhf1, active compounds read low 0.933 | locus YBR171W, strain sec66, active compounds read low 0.959 | locus YBR231C, strain swc5, active compounds read low 0.953 | locus YBR279W, strain paf1, active compounds read low 0.967 | locus YCL011C, strain gbp2, active compounds read low 0.923 | locus YCL061C, strain MRC1, active compounds read low 0.937 | locus YCL069W, strain vba3, active compounds read low 0.976 | locus YCR088W, strain abp1, active compounds read low 0.972 | locus YDL005C, strain med2, active compounds read low 0.985 | locus YDL040C, strain nat1, active compounds read low 0.982 | locus YDR001C, strain nth1, active compounds read low 0.982 | locus YDR069C, strain doa4, active compounds read low 1.01 | locus YDR159W, strain sac3, active compounds read low 0.949 | locus YDR195W, strain ref2 1.01 | locus YDR297W, strain sur2, active compounds read low 0.994 | locus YDR334W, strain swr1, active compounds read low 0.983 | locus YDR335W, strain msn5, active compounds read low 0.998 | locus YEL003W, strain gim4, active compounds read low 0.984 | locus YEL037C, strain rad23, active compounds read low 0.968 | locus YEL061C, strain CIN8 (second series), active compounds read low 0.972 | locus YER015W, strain faa2, active compounds read low 0.991 | locus YER016W, strain bim1, active compounds read low 0.99 | locus YER111C, strain swi4, active compounds read low 0.969 | locus YER155C, strain BEM2 (second series), active compounds read low 0.923 | locus YFR010W, strain ubp6, active compounds read low 0.962 | locus YGL167C, strain pmr1, active compounds read low 0.972 | locus YGL173C, strain kem1, active compounds read low 0.98 | locus YGL227W, strain vid30, active compounds read low 0.987 | locus YGL240W, strain doc1, active compounds read low 0.963 | locus YGL253W, strain hxk2, active compounds read low 0.912 | locus YHR013C, strain ard1, active compounds read low 0.926 | locus YHR027C, strain rpn1, active compounds read low 0.987 | locus YHR030C, strain SLT2, active compounds read low 0.974 | locus YHR079C, strain IRE1, active compounds read low 0.987 | locus YJL092W, strain hpr5, active compounds read low 0.96 | locus YJL095W, strain BCK1 (second series), active compounds read low 0.975 | locus YJL095W, strain BCK1, active compounds read low 0.975 | locus YJL115W, strain asf1, active compounds read low 0.988 | locus YJL129C, strain trk1, active compounds read low 0.965 | locus YJL154C, strain vps35, active compounds read low 0.983 | locus YJL164C, strain tpk1, active compounds read low 0.923 | locus YJL166W, strain qcr8, active compounds read low 0.923 | locus YJL187C, strain SWE1, active compounds read low 0.987 | locus YJR066W, strain TOR1, active compounds read low 0.933 | locus YKL160W, strain elf1, active compounds read low 0.913 | locus YKR026C, strain gcn3, active compounds read low 0.988 | locus YKR091W, strain srl3, active compounds read low 0.975 | locus YLL001W, strain dnm1, active compounds read low 0.903 | locus YLL026W, active compounds read low 0.979 | locus YLL041C, strain sdh2, active compounds read low 0.986 | locus YLR027C, strain aat2, active compounds read low 0.969 | locus YLR113W, strain HOG1, active compounds read low 0.931 | locus YLR221C, strain rsa3, active compounds read low 0.912 | locus YLR258W, strain gsy2, active compounds read low 0.956 | locus YLR320W, strain mms22, active compounds read low 0.902 | locus YLR342W, strain FKS1, active compounds read low 0.952 | locus YLR357W, strain rsc2, active compounds read low 0.909 | locus YLR370C, strain arc18, active compounds read low 0.966 | locus YLR384C, strain iki3, active compounds read low 0.986 | locus YML120C, strain ndi1, active compounds read low 0.933 | locus YMR058W, strain fet3, active compounds read low 0.935 | locus YMR125W, strain sto1, active compounds read low 0.951 | locus YMR129W, active compounds read low 0.977 | locus YMR205C, strain PFK2, active compounds read low 0.923 | locus YMR231W, strain pep5, active compounds read low 0.993 | locus YNL183C, strain NPR1, active compounds read low 0.917 | locus YNL209W, strain ssb2, active compounds read low 0.974 | locus YNL248C, strain rpa49, active compounds read low 0.951 | locus YNL322C, strain KRE1 (second series), active compounds read low 0.964 | locus YNR049C, strain mso1, active compounds read low 0.983 | locus YOR001W, strain rrp6, active compounds read low 1 | locus YOR070C, strain gyp1, active compounds read low 0.951 | locus YOR080W, strain dia2, active compounds read low 0.999 | locus YOR083W, strain WHI5, active compounds read low 0.919 | locus YOR106W, strain vam3, active compounds read low 0.969 | locus YOR231W, strain MKK1, active compounds read low 0.958 | locus YOR265W, strain rbl2, active compounds read low 0.969 | locus YOR270C, strain vph1, active compounds read low 0.949 | locus YOR290C, strain snf2, active compounds read low 0.874 | locus YPL051W, strain arl3, active compounds read low 0.923 | locus YPL078C, strain atp4, active compounds read low 0.902 | locus YPL106C, strain sse1, active compounds read low 0.913 | locus YPL240C, strain hsp82, active compounds read low 0.985 | locus YPL256C, strain CLN2, active compounds read low 0.973
